The record followed here is PubChem BioAssay (NCI).

Compounds without any hit were thinned out: in the full panel of roughly 83,000, 20% have a hit.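 The test compound was applied at a single concentration to cells in 96-well plates for 48 hours, and percent growth was recorded.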 Values without a mark were called inactive. Active and inactive are the calls of the source. The calls were made as follows: active = growth percent below 10; inactive = the rest.

Experiment in all cases: NCI-60 one-dose screen, 48 h (100 = growth as untreated, 0 = no growth, -100 = all killed)
Conditions in all cases: 10 µM unless noted

Test [1] has as its system HCT-15 colon.
The test system of test [2] is HT29 colon.
The test system of test [3] is SNB-75 CNS.
In test [4] the test system is SNB-19 CNS.
The subject of test [5] is U251 CNS.
Test [6] concerns PC-3 prostate.
Test [7] has as its system SK-MEL-5 melanoma.
The test system of test [8] is UACC-62 melanoma.
In test [9] the test system is LOX IMVI melanoma.
The test system of test [10] is SK-MEL-28 melanoma.
Test [11] concerns SK-MEL-2 melanoma.
Test [12] has as its system EKVX NSCLC.
The test system of test [13] is SN12C renal.
For test [14], the system named is UO-31 renal.
In test [15] the test system is TK-10 renal.
The subject of test [16] is ACHN renal.
In test [17] the test system is CAKI-1 renal.
For test [18], the system named is A498 renal.
Test [19] relates to CCRF-CEM leukemia.
Test [20] concerns MOLT-4 leukemia.

Take `CCOC(=O)C(=CNc1ccccc1[N+](=O)[O-])C(=O)OCC`: the growth in test [1] is 108%; in [2], 92.6%; in [3], 97%; in test [4] it was 91.2%; in test [5], 92.6%; in test [6] it was 95.7%. Also, the growth is 86.4% in [7]; 84.4% in test [8]; 99.9% in [9]; 102% in test [10]; 101% in [11]; 114% in test [12]. For the same molecule, the growth in test [13] is 94.2%; in test [14] it was 78.2%; in [15] it was 106%; in test [16] it was 86%; in test [17], 98.9%; in [18], 64.1%. Besides, the growth is 93.7% in test [19] and 96.1% in test [20].

With `Cc1nc(Nc2cccc(NC(=O)Nc3ccc(Cl)cc3)c2)c2ccccc2n1`, the growth in test [1] is 77%; in test [2] it was 80.8%; in test [3], 85.3%; in test [4] it was 99.9%; in test [5] it was 91.9%; in [6], 77.9%. The growth in [7] was 91.5%; in test [8], 76.4%; in test [9], 88.7%; in test [10], 102%; in test [11], 107%; in test [12] it was 87.2%. Also, the growth is 92.9% in test [13]; 88.2% in test [14]; 104% in [15]; 105% in test [16]; 80.4% in [17]; 81.8% in test [18]. Besides, the growth in [19] was 82.9%; in test [20], 76.7%.

For the molecule `CC1(C)C(=O)/C(=C\c2cccnc2)C[C@]2(C)[C@H]3CC=C4[C@@H]5C[C@@](C)(C(=O)O)CC[C@]5(C)CC[C@@]4(C)[C@]3(C)CC[C@@H]12`, the growth in test [1] is 87.5%; in test [2], 91.5%; in test [3], 82%; in [4], 96.8%; in [5], 89%; in test [6] it was 75.3%. Further, the growth in test [7] was 109%; in [8] it was 97.7%; in [9] it was 99.5%; in [10], 109%; in [11] it was 96.8%; in [12], 95.8%. In addition, the growth was 94.2% in test [13]; 84.2% in [14]; 101% in test [15]; 95.8% in [16]; 86.9% in test [17]; 100% in test [18]. The values for the growth in test [19] and in test [20] were 81.8% and 87.2%, respectively.

As to `CN(C)c1cnccn1`, the growth in test [1] was 87.6%; in test [2], 104%; in test [3], 96.6%; in test [4], 101%; in test [5], 78.4%; in [6], 88.6%. Moreover, the growth was 96.1% in test [7]; 98.6% in test [8]; 84.3% in test [9]; 103% in test [10]; 85.4% in test [11]; 104% in test [12]. The growth is 88.6% in test [13]; 84.2% in test [14]; 145% in test [15]; 87.1% in test [16]; 95.6% in [17]; 95.7% in test [18]. For the same molecule, the growth is 60.6% in test [19] and 93.7% in test [20].

Regarding `COc1ccc(CN2C(=O)/C(=C\c3cc(OC)c(OC)c(OC)c3)c3ccccc32)cc1`, the growth in [1] was -55.8% (active); in test [2], 0.194% (active); in [3] it was 8.57% (active); in test [4], 60.3%; in [5], -73.6% (active); in [6] it was 10.9%. In addition, the growth in test [7] was -25.1% (active); in test [8], -8.88% (active); in [9] it was -76% (active); in [10] it was -34.9% (active); in [11], -41% (active); in test [12] it was 5.9% (active). The growth is 12.8% in [13]; 5.84% (active) in test [14]; 25.2% in test [15]; -59.5% (active) in [16]; -53.9% (active) in test [17]; 52.7% in [18]. Also, the growth in test [19] was 5.62% (active); in test [20] it was 1.82% (active).

Take `NC(N)=N/N=C(/c1ccccc1)c1ccc(N)cc1`: the growth in test [1] is 106%; in [2] it was 132%; in test [3], 122%; in test [4] it was 106%; in test [5] it was 97.5%; in test [6] it was 127%. The growth was 101% in [7]; 91.2% in [8]; 95% in [9]; 150% in test [10]; 112% in [11]; 88.2% in test [12]. For the same molecule, the growth in test [13] was 96.2%; in [14], 95%; in [15], 135%; in test [16], 107%; in test [17] it was -0.33% (active); in test [18], 125%. Moreover, the growth in [19] was 124%; in test [20] it was 107%.

As to `c1ccc2c(c1)nc(-n1ccnc1)c1nc3ccccc3n12`, the growth in [1] was 82.7%; in test [2] it was 74%; in test [3] it was 70%; in [4], 42.8%; in test [5], 61.5%; in test [6] it was 68%. Also, the growth in [7] was 68.9%; in test [8], 72%; in test [9], 71%; in test [10], 82.5%; in test [11], 88.7%; in [12] it was 74.1%. For the same molecule, the growth in test [13] is 52.6%; in [14], 46.1%; in test [15], 72.4%; in test [16], 32.3%; in [17], 56%; in test [18], 79.7%. In addition, the growth in [19] is 78%; in [20] it was 74.9%.
